Source: PubChem BioAssay AID652154 (Broad Institute, 2013)
About 4,200 (1.2%) of roughly 360,000 compounds were called active. The list comes from a sample in which actives are over-represented; it also holds similar structures and randomly drawn compounds. Values without a mark were called inactive.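 The calls were made as follows: active = mean replicate inhibition at least 60% with every replicate also reaching 60%; inconclusive = only one of the two criteria is met; inactive = mean below 60% and not all replicates reaching 60%.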

assay: inhibitors of PAX8-driven TPO luciferase reporter, primary screen, RMG-I cells, single concentration (AID 652154); conditions: SteadyGlo, 24 h, at 12.6 µM, stronger effect = higher value;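 also: luciferase light reporting Pax8 driven TPO promoter activity; plate controls were median of neutral control wells for no effect and mitoxantrone controls for full effect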

| SMILES | inhibition |
| --- | --- |
| CC(=O)Nc1cccc(NC(=O)c2ccc3c(c2)CCN3S(C)(=O)=O)c1 | -7.18% |
| COC(=O)[C@@]1(Cc2ccc(OC)cc2)[C@H]2c3cc(C(=O)N4CCCC4)n(Cc4ccc(OC(F)(F)F)cc4)c3C[C@H]2CN1C(=O)c1ccccc1 | 77% (active) |
| Cc1noc(C)c1S(=O)(=O)Nc1ccc2c(c1)C(=O)N([C@H](C)CO)C[C@@H](C)[C@@H](CN(C)Cc1ccccc1)OCCCC[C@@H](C)O2 | 15.9% |
| C[C@@H]1CN([C@@H](C)CO)C(=O)c2cc(NC(=O)Nc3cccc4ccccc34)ccc2O[C@@H](C)CCCCO[C@H]1CN(C)Cc1ccccc1 | -1.82% |
| COc1ccccc1/C=C1\SC(=O)N(CCC(=O)N(C)C2CCS(=O)(=O)C2)C1=O (stereo not drawn) | -11.6% |
| COCC#Cc1ccc([C@@H]2[C@@H](CO)N3C(=O)CN(C(=O)C4CCOCC4)C[C@@H]23)cc1 | -23.4% |
| CCC(=O)Nc1ccc2c(c1)nc(CCN1CCN(c3ccccn3)CC1)n2C | -3.44% |
| C[C@@H]1CN([C@H](C)CO)S(=O)(=O)c2ccc(C#CCC3CCCC3)cc2O[C@H]1CN(C)C(=O)CC1CC1 | 23.3% |
| O=C(CC(=O)N/N=C\c1ccc(F)cc1)NCCc1ccccc1 | 16.1% |
| COc1cccc(-c2cnc3c(c2)C(=O)N([C@@H](C)CO)C[C@@H](C)[C@@H](CN(C)Cc2ccc(C(=O)O)cc2)O3)c1 | -16.9% |
| Cc1ccc(-c2nc3ccc(Cl)cn3c2Cc2ccccc2)cc1 | -103% |
| O=c1ccn([C@@H]2O[C@H](CNS(=O)(=O)c3cc4ccccc4s3)[C@@H](O)[C@H]2O)c(=O)[nH]1 | 78.9% (active) |
| CCC(=O)N(C)C[C@H]1[C@H](c2ccc(C3=CCCCC3)cc2)[C@@H](CO)N1C(C)=O | -0.343% |
| COc1cccc(S(=O)(=O)N[C@H]2CC[C@H](CC(=O)NC3CCC3)O[C@H]2CO)c1 | -7.93% |
| Cc1ccc(/C=N/NC(=O)CSc2nc3ccccc3o2)cc1 | -83% |
| C[C@@H]1CN([C@H](C)CO)S(=O)(=O)c2ccc(C3=CCCC3)cc2O[C@H]1CN(C)C(=O)Nc1ccc2c(c1)OCO2 | 8.58% |
| Cc1ccccc1-c1ccc([C@@H]2[C@@H](CO)N3CCCCN(C(=O)Nc4cccc(F)c4)C[C@H]23)cc1 | 10.4% |
| Oc1ccc2ccccc2c1N=Nc1nccs1 | 90.5% (active) |
| CC(C)NC(=O)Nc1ccc2c(c1)C(=O)N([C@@H](C)CO)C[C@@H](C)[C@@H](CN(C)C(=O)Nc1ccc(C(F)(F)F)cc1)OCCCC[C@H](C)O2 | -21.5% |
| O=C(C1CCC1)N1CCCCN2[C@H](CO)[C@H](c3ccc(-c4cccc(F)c4)cc3)[C@@H]2C1 | -30.2% |

| SMILES | inhibition |
| --- | --- |
| C[C@H]1CN([C@@H](C)CO)S(=O)(=O)c2ccc(C#Cc3ccncc3)cc2O[C@@H]1CN(C)C(=O)Nc1ccc2c(c1)OCO2 | 101% (active) |
| COc1ccc(C(=NN)c2ccc(OC)cc2)cc1 | -68% |
| Cc1noc(C)c1S(=O)(=O)Nc1ccc2c(c1)C(=O)N([C@H](C)CO)C[C@@H](C)[C@H](CN(C)C(=O)NC(C)C)OCCCC[C@@H](C)O2 | 16.4% |
| C[C@H](CO)N1C[C@H](C)[C@H](CN(C)S(=O)(=O)c2ccc(F)cc2)OCCCC[C@H](C)Oc2ccc(NS(=O)(=O)c3ccc(Cl)cc3)cc2C1=O | 87.4% (active) |
| C[C@@H]1CCCCO[C@@H](CN(C)C(=O)Nc2cccc3ccccc23)[C@H](C)CN([C@H](C)CO)C(=O)c2cc(NC(=O)NC3CCCCC3)ccc2O1 | 34.7% |
| Cc1ccc(C(=O)N2CCN(S(=O)(=O)N3CCOCC3)CC2)cc1 | -3.97% |
| COCC(=O)N(C)C[C@@H]1Oc2cc(C3=CCCC3)ccc2S(=O)(=O)N([C@@H](C)CO)C[C@H]1C | -21% |
| C[C@@H]1CN([C@@H](C)CO)C(=O)c2cc(NC(=O)CCCN(C)C)ccc2O[C@H]1CN(C)Cc1ccccc1 | -7.53% |
| Cn1cnc(CCNC(=O)C[C@H]2CC[C@@H]3[C@H](COC[C@@H](O)CN3C(=O)Nc3ccc(Cl)cc3)O2)c1 | -17.8% |
| CC(C)c1cn(CC[C@@H]2CC[C@@H](NC(=O)C3CCC3)[C@@H](CO)O2)nn1 | 2.99% |
| O=C(c1ccncc1)N1CCCCN2[C@H](CO)[C@@H](c3ccc(C#Cc4ccccn4)cc3)[C@H]2C1 | 5.08% |
| Cc1cccc(N(Cc2ccccc2)C(=O)c2ccccc2F)c1 | 3.65% |
| CN(C)CCN1CCN(c2cc(-c3cccc(Cl)c3)nc3ccnn23)CC1 | -3.43% |
| COc1ccccc1C#Cc1ccc2c(c1)O[C@H](CN(C)Cc1cccnc1)[C@@H](C)CN([C@H](C)CO)S2(=O)=O | 70% (active) |
| C[C@@H]1CN([C@@H](C)CO)S(=O)(=O)c2ccc(-c3cccc(C(=O)N(C)C)c3)cc2O[C@@H]1CN(C)C | -0.377% |
| CC(C)CC1NC(=O)c2cc(Cl)ccc2-n2c1nc1ccccc1c2=O (stereo not drawn) | 6.69% |
| O=C(C1CCC1)N1C[C@H]2[C@@H](c3ccccc31)[C@@H](CO)N2C(=O)c1ccccc1F | 5.48% |
| COCC#Cc1ccc2c(c1)O[C@H](CN(C)Cc1ccc3c(c1)OCO3)[C@H](C)CN([C@H](C)CO)S2(=O)=O | 0.398% |
| C[C@@H]1CN([C@@H](C)CO)S(=O)(=O)c2ccc(/C=C/c3ccccc3)cc2O[C@H]1CN(C)Cc1ccccc1 | 11.4% |
| COc1ccc(/C=C2/CCCc3ccccc3C2=O)cc1 | -38.8% |

| SMILES | inhibition |
| --- | --- |
| CCCNC(=O)Nc1ccc2c(c1)C(=O)N(C)[C@@H]1CC[C@@H](CC(=O)NC)O[C@H]1CO2 | -19.9% |
| COCC(=O)N(C[C@H]1N[C@H](CO)[C@H]1c1ccc(C2=CCCCC2)cc1)C(C)C | 2.09% |
| O=C(C[C@@H]1CC[C@H]2[C@@H](COC[C@@H](O)CN2C(=O)c2ccc3c(c2)OCO3)O1)NC1CCCC1 | -8.12% |
| O=c1oc2ccccc2cc1-c1cn(-c2ccccc2)c(=S)[nH]1 | 62.6% (active) |
| CN1CCCCN2[C@@H](CO)[C@@H](c3ccc(C4=CCCC4)cc3)[C@@H]2C1 | -5.77% |
| COc1ccc(Cl)cc1C(=O)NNC(=O)c1nc2nc(C)cc(C)n2n1 | -17.5% |
| COc1ccc(CN(C)C[C@@H]2OCCCC[C@H](C)Oc3ccc(NS(=O)(=O)c4ccc(F)cc4)cc3C(=O)N([C@H](C)CO)C[C@H]2C)cc1 | -1.69% |
| CCC(=O)Nc1ccc2c(c1)C(=O)N(C)C[C@H](OC)[C@H](C)CN(CCC(F)(F)F)[C@H](C)CO2 | -9.12% |
| CCCC#Cc1ccc([C@H]2[C@@H](CO)N3CCCCN(S(=O)(=O)Cc4ccccc4)C[C@H]23)cc1 | 86.5% (active) |
| CN1c2ccc(Br)cc2[C@H]2[C@H](CCN2S(=O)(=O)c2ccccc2)[C@@H]1CO | 0.611% |
| Cc1ccccc1S(=O)(=O)N[C@@H]1CC[C@@H](CCNS(=O)(=O)c2cccc(F)c2)O[C@H]1CO | 20.4% |
| CCC1Oc2ccccc2N(CC(=O)NCCCN2CCN(CC)CC2)C1=O (stereo not drawn) | 5.58% |
| O=C(OCC(=O)N1CCN(C(=O)c2ccco2)CC1)c1ccc(Cl)c(Cl)c1 | 6.78% |
| COc1cccc(-c2ccc3c(c2)[C@@H]2[C@@H](CCN2S(=O)(=O)C2=NC(C)C=N2)[C@@H](CO)N3C)c1 (stereo partly drawn) | 19.4% |
| COc1ccnc(Oc2ccccc2)c1-c1ncn[nH]1 | 84.6% (active) |
| C[C@H](CO)N1C[C@H](C)[C@@H](CN(C)S(=O)(=O)c2ccc([N+](=O)[O-])cc2)OCc2ccccc2-c2c(n(C)c3ccccc23)C1=O | 16.1% |
| C[C@@H](O)C#Cc1ccc2c(c1)O[C@@H](CN(C)C)[C@@H](C)CN([C@@H](C)CO)S2(=O)=O | -0.827% |
| COc1ccc(S(=O)(=O)N2CCCCN3[C@H](C2)[C@H](c2ccc(C4=CCCC4)cc2)[C@@H]3CO)cc1 | 9.85% |
